The campaign covered roughly 39,000 compounds. About 500 (1.3%) were called active. Many of the other results were omitted from the sample, so actives are more common in it than they were.

The test deals with S. aureus RN4220. Description: growth inhibition call (relative growth <= 0.2). The conditions noted are these: 50 µM.
Turning to `C[C@@H]1CN([C@H](C)CO)C(=O)c2cc(NC(=O)Nc3cccc4ccccc34)ccc2O[C@@H]1CN(C)Cc1ccccc1`, the growth inhibition call is “inactive”.

`CCS(=O)(=O)N1C[C@]2(CN(C2)S(=O)(=O)c2cn(cn2)C)c2c([nH]c3cc(ccc23)OC)[C@H]1CO`: the growth inhibition call is “inactive”.

Turning to `C#CCn1c(=O)c2c(OC)ccnc2n(C)c1=O`, the growth inhibition call is “inactive”.

With `C[C@@H]1CN([C@H](C)CO)C(=O)Cc2cc(NC(=O)Cc3cn(C)c4ccccc34)ccc2O[C@H]1CN(C)C`, the growth inhibition call is “inactive”.

As for `CN(C)CCC=C1c2ccccc2CCc2ccccc21.Cl`, the growth inhibition call was “inactive”.

With `C[C@@H]1CCCCO[C@@H](CN(C)Cc2ccccc2)[C@@H](C)CN([C@@H](C)CO)C(=O)c2cc(NS(=O)(=O)c3ccc(F)cc3)ccc2O1`, the growth inhibition call is “inactive”.

Consider `CCCC(=O)Nc1ccc2c(c1)OC[C@@H](C)N(C(=O)Cc1cccnc1)C[C@@H](C)[C@H](OC)CN(C)C2=O`, for which the growth inhibition call was “inactive”.

Regarding `Cc1noc(C)c1S(=O)(=O)N(C)C[C@H]1OCCCC[C@@H](C)Oc2ccc(NS(C)(=O)=O)cc2C(=O)N([C@@H](C)CO)C[C@H]1C`, the growth inhibition call is “inactive”.

On to `COCCOC(=O)N1C(=O)[C@@]2(c3cc(C#Cc4ccc(OC)cc4)ccc31)[C@H](c1ccc(O)cc1)N1[C@H](c3ccccc3)[C@H](c3ccccc3)OC(=O)[C@H]1[C@@H]2C(N)=O`, for which the growth inhibition call is “inactive”.

On to `O=C(C[C@@H]1CC[C@H]2[C@@H](COC[C@@H](O)CN2C(=O)Nc2ccc(Cl)cc2)O1)NC1Cc2ccccc2C1`, for which the growth inhibition call is “inactive”.

Consider `CC1CN(c2c(F)c(N)c3c(=O)c(C(=O)O)cn(C4CC4)c3c2F)CC(C)N1` (stereo not drawn), for which the growth inhibition call is “inactive”.

On to `C[C@@H]1CN([C@@H](C)CO)C(=O)c2cc(NC(=O)Cc3ccccc3)ccc2O[C@@H](C)CCCCO[C@H]1CN(C)C(=O)Nc1cccc2ccccc12`, for which the growth inhibition call is “inactive”.

Regarding `CN(C)c1cc(NC(=O)CNC(C)(C)C)c(O)c2c1CC1CC3C(N(C)C)C(O)=C(C(N)=O)C(=O)C3(O)C(O)=C1C2=O` (stereo not drawn), the growth inhibition call was “inactive”.

Take `COc1ccc2c3c([nH]c2c1)[C@@H](CO)N(C[C@]13CN(CC2CCCCC2)C1)C(=O)Nc1cccc(c1)F`: the growth inhibition call was “inactive”.

Consider `NC[C@H]1O[C@H](O[C@H]2[C@@H](O[C@@H]3O[C@H](CO)[C@@H](O)[C@H]3O)[C@@H](O)[C@H](N)C[C@@H]2N)[C@H](N)[C@@H](O)[C@@H]1O`, for which the growth inhibition call is “inactive”.

On to `Cc1ccc(S(=O)(=O)Nc2cccc3c2O[C@@H](CN(C)S(=O)(=O)c2cn(C)cn2)[C@H](C)CN([C@H](C)CO)C3=O)cc1`, for which the growth inhibition call is “inactive”.

Take `C[C@H](CO)N1C[C@H](C)[C@@H](CN(C)Cc2ccc(-c3ccccc3)cc2)Oc2c(NC(=O)c3ccncc3)cccc2C1=O`: the growth inhibition call is “inactive”.

In the case of `C[C@H](O)[C@H](O)[C@@H](O)[C@@H](O)/C=N/NC(=O)c1ccc(C(=O)NO)cc1`, the growth inhibition call was “inactive”.

On to `O=c1[nH]c(=O)c2ccccc2[nH]1`, for which the growth inhibition call is “inactive”.

On to `O=C(CCCCCCC(=O)Nc1ccccc1O)N/N=C/[C@H](O)[C@@H](O)[C@@H](O)[C@H](O)C(=O)O`, for which the growth inhibition call is “inactive”.

Regarding `CCCCCCCCCCCCCCCC[N+](C)(C)Cc1ccccc1.[Cl-]`, the growth inhibition call is “inactive”.

For the compound `CN1CCN(c2c(F)cc3c(=O)c(C(=O)O)cn4c3c2OCN4C)CC1`, the growth inhibition call is “active”.

Regarding `O=C(C[C@@H]1CC[C@H]2[C@@H](COC[C@H](O)CN2C(=O)Nc2cccc(F)c2)O1)NCCCN1CCOCC1`, the growth inhibition call is “inactive”.

For `[N-]=[N+]=N[C@]1(CO)O[C@@H](n2ccc(N)nc2=O)[C@@H](O)[C@@H]1O`, the growth inhibition call is “inactive”.

`COc1ccc(C#Cc2ccc3c(c2)O[C@@H](CN(C)S(=O)(=O)c2ccccc2F)[C@H](C)CN([C@H](C)CO)S3(=O)=O)cc1`: the growth inhibition call is “inactive”.

For `Cc1c(N)nc([C@H](CC(N)=O)NC[C@H](N)C(N)=O)nc1C(=O)N[C@H](C(=O)N[C@H](C)[C@@H](O)[C@H](C)C(=O)N[C@H](C(=O)NCCc1nc(-c2nc(C(=O)NCCCNCCCCN)cs2)cs1)[C@@H](C)O)[C@@H](O[C@@H]1O[C@@H](CO)[C@@H](O)[C@H](O)[C@@H]1O[C@@H]1O[C@H](CO)[C@@H](O)[C@H](OC(N)=O)[C@@H]1O)c1c[nH]cn1`, the growth inhibition call was “active”.

Consider `Oc1c(Cl)cc(Cl)c(Cl)c1Cc1c(O)c(Cl)cc(Cl)c1Cl`, for which the growth inhibition call was “inactive”.

On to `CC(=O)Oc1ccccc1C(=O)Nc1ncc([N+](=O)[O-])s1`, for which the growth inhibition call was “active”.

With `COC(=O)c1c(OC)cc2c(c1C)Oc1c(Cl)c(O)c(Cl)c(C)c1C(=O)O2`, the growth inhibition call is “inactive”.

`COc1ccc(NC(=O)N(C)C[C@H]2OCCCC[C@H](C)Oc3ccc(NS(=O)(=O)c4ccc(C)cc4)cc3C(=O)N([C@@H](C)CO)C[C@@H]2C)cc1`: the growth inhibition call is “inactive”.

Turning to `C[C@@H]1CCCCO[C@@H](CN(C)S(=O)(=O)c2ccc(Cl)cc2)[C@@H](C)CN([C@H](C)CO)C(=O)c2cc(NC(=O)Nc3ccc(C(F)(F)F)cc3)ccc2O1`, the growth inhibition call was “inactive”.

With `COc1ccccc1NC(=O)N(C)C[C@H]1Oc2ncc(C#CCN(C)C)cc2C(=O)N([C@@H](C)CO)C[C@@H]1C`, the growth inhibition call is “inactive”.

With `Cc1noc(C)c1NC(=O)N(C)C[C@@H]1OCCCC[C@@H](C)Oc2ccc(NC(=O)C3CCCCC3)cc2C(=O)N([C@@H](C)CO)C[C@@H]1C`, the growth inhibition call is “inactive”.

With `Cc1ccc(S(=O)(=O)N(C)C[C@@H]2Oc3ccc(NS(=O)(=O)c4ccc(F)cc4)cc3CC(=O)N([C@H](C)CO)C[C@@H]2C)cc1`, the growth inhibition call is “inactive”.

As to `C[C@@H]1CN([C@@H](C)CO)C(=O)c2cc(NC(=O)Cn3cnnn3)ccc2O[C@H]1CN(C)CC1CCCCC1`, the growth inhibition call is “inactive”.

For the compound `Cc1cc(O)c(C(=O)NC(C(=O)NC2C(=O)N3C(C(=O)O)=C(CSc4nnnn4C)CSC23)c2ccc(O)cc2)cn1` (stereo not drawn), the growth inhibition call is “active”.

On to `C[C@@H]1CN([C@H](C)CO)C(=O)c2cccc(NS(C)(=O)=O)c2O[C@H]1CN(C)C(=O)Nc1ccc(C(F)(F)F)cc1`, for which the growth inhibition call is “inactive”.

In the case of `Cc1ccc(C)c(Cc2cc(Cl)ccc2Cl)c1`, the growth inhibition call is “inactive”.

For the compound `C[C@@H]1CN([C@H](C)CO)C(=O)c2ccccc2-c2ccccc2CO[C@@H]1CN(C)Cc1ccc(C(F)(F)F)cc1`, the growth inhibition call is “inactive”.

For `CN1C=C(C(=O)OCCS(C)(=O)=O)C(C(=O)OCCS(C)(=O)=O)=CC(CCCO)=C[C@@H]1C1CC1`, the growth inhibition call is “inactive”.

Turning to `C[C@H](CO)N1C[C@H](C)[C@@H](CN(C)Cc2ccc(Oc3ccccc3)cc2)Oc2c(NC(=O)C3CCCCC3)cccc2C1=O`, the growth inhibition call is “inactive”.

For the compound `Cc1ccc2c(c1)c1nc3ccccc3nc1n2Cc1ccccc1`, the growth inhibition call is “inactive”.

With `Cc1cc(=O)[n+]2cccc(O)c2[nH]1`, the growth inhibition call is “active”.

Regarding `CC(C)(C)C1CCC(OC[C@@H](O)CN2CCC(CN3C(=O)c4cccc5cccc(c45)C3=O)CC2)CC1` (stereo partly drawn), the growth inhibition call was “active”.

Consider `N[C@@H]1CN(c2c(F)cc3c(=O)c(C(=O)O)cn([C@@H]4C[C@@H]4F)c3c2Cl)CC12CC2`, for which the growth inhibition call is “inactive”.

In the case of `C[C@H]1CN([C@@H](C)CO)C(=O)c2cc(NC(=O)CCN3CCOCC3)ccc2O[C@@H]1CN(C)Cc1ccc2c(c1)OCO2`, the growth inhibition call was “inactive”.

For the compound `Cn1cnc(CCNC(=O)C[C@H]2CC[C@H]3[C@@H](COC[C@H](O)CN3C(=O)Nc3ccc(C(F)(F)F)cc3)O2)c1`, the growth inhibition call was “inactive”.

On to `COc1ccc(NC(=O)N(C)C[C@H]2Oc3ccc(NC(=O)C4CC4)cc3C(=O)N([C@@H](C)CO)C[C@@H]2C)cc1`, for which the growth inhibition call was “inactive”.

As for `CC(C)NC(=O)N(C)C[C@@H]1Oc2ccc(NC(=O)Cc3ccccc3)cc2CC(=O)N([C@@H](C)CO)C[C@H]1C`, the growth inhibition call is “inactive”.

With `O=C(N[C@@H](c1ccc(-c2ccccc2)cc1)c1cnccn1)C1CCN(Cc2ccc(Cl)c(Cl)c2)CC1`, the growth inhibition call was “inactive”.

In the case of `O=C([O-])C1=C(CSc2nnnn2CS(=O)(=O)[O-])CSC2C(NC(=O)C(O)c3ccccc3)C(=O)N12.[Na+].[Na+]` (stereo not drawn), the growth inhibition call is “active”.

For the compound `C[C@H]1CN([C@@H](C)CO)C(=O)CCCn2nncc2CO[C@@H]1CN(C)C(=O)Nc1ccc(C(F)(F)F)cc1`, the growth inhibition call is “active”.

As to `CCOc1ccc2ccccc2c1C(=O)NC1C(=O)N2C1SC(C)(C)C2C(=O)[O-].[Na+]` (stereo not drawn), the growth inhibition call was “active”.

With `CC(C)NC(=O)Nc1ccc2c(c1)C(=O)N([C@@H](C)CO)C[C@@H](C)[C@H](CN(C)C(=O)Nc1ccc3c(c1)OCO3)O2`, the growth inhibition call is “inactive”.

Regarding `O=C(O)CCC(=O)N1CC(=O)Nc2ccccc21`, the growth inhibition call is “inactive”.

With `CCC(=C(c1ccccc1)c1ccc(OCCN(C)C)cc1)c1ccccc1.O=C(O)CC(O)(CC(=O)O)C(=O)O`, the growth inhibition call is “active”.

Consider `O=C(O)c1cc(F)c2nc(N3[C@@H]4CC[C@H]3C[C@@H](OCc3c(-c5ccccc5OC(F)(F)F)noc3C3CC3)C4)sc2c1`, for which the growth inhibition call was “active”.

`OC[C@H]1COc2ccccc2O1`: the growth inhibition call is “inactive”.

Turning to `Cc1cn([C@@H]2C[C@@H](O)[C@H](CO)O2)c(=O)[nH]c1=O`, the growth inhibition call was “inactive”.

As to `C[C@H]1CN([C@@H](C)CO)C(=O)c2cc(NC(=O)Nc3cccc4ccccc34)ccc2O[C@H]1CN(C)C(=O)Nc1ccccc1`, the growth inhibition call was “inactive”.

Take `CSc1nc(C)cc(NC(N)=O)n1`: the growth inhibition call was “inactive”.

As to `N[C@@H](C(=O)N[C@@H]1C(=O)N2C(C(=O)O)=C(Cl)CC[C@H]12)c1ccccc1`, the growth inhibition call is “active”.

As for `CO[C@@H](CN(C)C(=O)Nc1ccc(C(F)(F)F)cc1)[C@@H](C)CN(Cc1ccccc1Cl)[C@@H](C)CO`, the growth inhibition call is “inactive”.

(Values after the antibiotic and cytotoxicity screens of Wong et al. (2023).)
